Results taken from the supplement of paper PMC8387472.

Key:
Experiment in all cases: fraction of edited reads among all mapped reads; higher = more Cas9 editing
Details in all cases: mESC; 2uM; 72 h treatment, harvest day 5
[1] = compound: CC(=O)O/N=C1\C(=O)N(Cc2cc(Cl)ccc2Cl)c2ccc(Cl)cc21
[2] = compound: CC(C)(C#N)c1ccc(N2C(=O)OCc3cnc4ccc(-c5cnc6ccccc6c5)cc4c32)cc1
[3] = compound: CCCCOc1c(C(=O)c2c(F)cc(C)cc2F)c[nH]c2nncc1-2
[4] = compound: CCN1CCN(CC(=O)Nc2ccc(-c3cccc4c(=O)cc(N5CCOCC5)oc34)c3sc4ccccc4c23)CC1
[5] = compound: CCc1c2c(nc3ccc(OC(=O)N4CCC(N5CCCCC5)CC4)cc13)-c1cc3c(c(=O)n1C2)COC(=O)[C@]3(O)CC [Irinotecan HCl Trihydrate]
[6] = compound: CCn1c(=O)c(-c2ccc(Cl)cc2Cl)cc2cnc(Nc3ccc(N4CCNCC4)c(F)c3)nc21
[7] = compound: CNc1ccc([N+](=O)[O-])c(Nc2ccc3[nH]ncc3c2)n1
Rifapentine = compound: CO[C@H]1/C=C/O[C@@]2(C)Oc3c(C)c(O)c4c(O)c(c(/C=N/N5CCN(C6CCCC6)CC5)c(O)c4c3C2=O)NC(=O)/C(C)=C\C=C\[C@H](C)[C@H](O)[C@@H](C)[C@@H](O)[C@@H](C)[C@H](OC(C)=O)[C@@H]1C [Rifapentine]
[8] = compound: COc1ccccc1-c1cc(Nc2cccc(CS(N)(=O)=O)c2)ncn1
[9] = compound: C[C@@H]1CN(CC(=O)Nc2ccc3c(c2)Cc2cccc(-c4cc(=O)cc(N5CCOCC5)o4)c2S3)C[C@H](C)O1

| Target | fraction of edited reads among all mapped reads [1] | fraction of edited reads among all mapped reads [2] | fraction of edited reads among all mapped reads [3] | fraction of edited reads among all mapped reads [4] | fraction of edited reads among all mapped reads [5] | fraction of edited reads among all mapped reads [6] | fraction of edited reads among all mapped reads [7] | fraction of edited reads among all mapped reads (Rifapentine) | fraction of edited reads among all mapped reads [8] | fraction of edited reads among all mapped reads [9] |
| --- | --- | --- | --- | --- | --- | --- | --- | --- | --- | --- |
| 30.0 (DMSO control at this site: 1-bp insertion 0.074, MH deletion 0.67, edited 0.142) GAGCTGGCATGAGTATTTGTGCCACATGGCTCCCACATGGCTCCACATGCAAGTTTGAAAC | 0.142 | 0.149 | 0.158 | 0.066 | 0.204 | 0.156 | 0.187 | 0.224 | 0.177 | 0.134 |
| 46.0 TTAAGAGCAATGTTCACGCAACTTGAAATTATATCTGTGGTCTTCAAATTGTCTTTTGTCA | – | 0.109 | 0.106 | – | – | – | 0.099 | 0.157 | – | – |
| 23.0 AGAACAAAGCGCTCATATAACGATATGGGGGGTTATGGGGGGTTGAATTGCTTCAGCACGA | – | – | – | – | – | – | 0.981 | – | – | – |
| 29.0 (DMSO control at this site: 1-bp insertion 0.084, MH deletion 0.745, edited 0.133) TTGATGAACTTCCTCTTCTTCTCATGTCTCCGGTCTCCGGTAGGCCACGTGCATGGCCACT | 0.166 | 0.157 | 0.153 | 0.073 | 0.196 | 0.142 | 0.167 | 0.256 | 0.172 | 0.0736 |
| 34.0 (DMSO control at this site: 1-bp insertion 0.184, MH deletion 0.385, edited 0.103) ATTATAGGACCCTGAGGGAGCAGAGATGTGGGAATGGGGGCCGAGCCAATTGTGATGTAAG | 0.119 | 0.107 | 0.0942 | 0.0488 | 0.159 | 0.0937 | 0.114 | 0.157 | 0.129 | 0.0719 |
| 8.0 GCATGCGTGTTTTGGGACAATGTAGTATACATTTGGGAGGCTCTCAGCTTTTCCCAATAAA | 0.0233 | 0.0207 | 0.0186 | – | – | – | – | – | – | – |
| 31.0 (DMSO control at this site: 1-bp insertion 0.315, MH deletion 0.329, edited 0.026) ACCTCCACAGGCTGGGTGGCCCGGAGGCTGGGCGGCCCGGAGGCTGGGCTGGGCGAGTATC | 0.0285 | 0.0243 | 0.0286 | 0.0119 | 0.0428 | 0.0286 | 0.0363 | 0.0504 | 0.0355 | – |
| 2.0 (DMSO control at this site: 1-bp insertion 0.364, MH deletion 0.356, edited 0.125) GGTGCCCCCGAGACCTACGCGAACCGAAATCGATGTCCGGTGCGCAAGCAGGGCTGGCGTC | 0.141 | 0.129 | 0.143 | 0.0564 | 0.191 | 0.14 | 0.176 | 0.228 | 0.172 | 0.121 |
| 15.0 GCGCCTCCAATGACCCAGTGGGATCCTACTCCATAATGGGATCCTGGGGATTCCTCGCTCC | 0.105 | 0.0725 | – | – | – | – | – | 0.107 | – | – |
| 27.0 CCAGAATTAGAACATATCATCTGGACCCTTTTCCATCTGGACCCTTTTCCAGCACACCCTG | 0.0506 | 0.055 | 0.0501 | – | 0.0605 | – | 0.0612 | 0.0829 | 0.0745 | – |
| 5.0 (DMSO control at this site: 1-bp insertion 0.214, MH deletion 0.567, edited 0.105) CGCTGACCCGAGACCTACGCGAACCGAAATCGGCGACCGGTGCGCAAGCAGGGCTGGCGTC | 0.13 | 0.128 | 0.133 | 0.0591 | 0.169 | 0.13 | 0.145 | 0.226 | 0.163 | 0.085 |
| 28.0 (DMSO control at this site: 1-bp insertion 0.035, MH deletion 0.77, edited 0.142) TGGTTCTTCCTTTGTAGAGAGTGTTCATCTGGGAATCTGGGACTTGGATGAGACAATCATT | 0.171 | 0.174 | 0.171 | 0.0787 | 0.217 | 0.16 | 0.181 | 0.291 | 0.196 | 0.0747 |
| 20.0 (DMSO control at this site: 1-bp insertion 0.349, MH deletion 0.138, edited 0.084) TACAGGTGTAGACTGGTTACGTGGCTGCGGAATTGACTGGTTACGTGGCTGCGGAATTTTG | 0.0924 | 0.0867 | 0.0976 | 0.0384 | 0.115 | 0.0929 | 0.1 | 0.133 | 0.147 | 0.103 |
| 22.0 (DMSO control at this site: 1-bp insertion 0.573, MH deletion 0.229, edited 0.045) CTGATGGTTGAAGGATTTAGCCGGGGTCCTAGACGCCGGGGTCCTAGACGAAAGGGCCACG | 0.0447 | 0.0542 | 0.0455 | 0.0167 | 0.0664 | 0.0371 | 0.0513 | 0.0926 | 0.0709 | 0.0389 |
| 33.0 (DMSO control at this site: 1-bp insertion 0.008, MH deletion 0.771, edited 0.112) CATTAAGAGCAGCTGCCGGCCCCCAAGTGGACAGAGCTGGCCCTGCTGATTCAACAGTGCA | 0.133 | 0.111 | 0.123 | 0.0458 | 0.162 | 0.115 | 0.126 | 0.211 | 0.163 | 0.0718 |
| 39.0 (DMSO control at this site: 1-bp insertion 0.328, MH deletion 0.371, edited 0.204) CTGCACAGTCACTTAGGATAGGAGAAGATGATGTATAGGGTTTAGTGGGAGATGTTGCAAG | 0.191 | 0.182 | 0.214 | 0.0792 | 0.252 | 0.192 | 0.223 | 0.335 | 0.248 | 0.191 |
| 7.0 (DMSO control at this site: 1-bp insertion 0.128, MH deletion 0.374, edited 0.098) TACTCAACCGAGACCTACGCGAACCGAAATCGTATGCCGGTGCGCAAGCAGGGCTGGCGTC | 0.117 | 0.115 | 0.118 | 0.0615 | 0.161 | 0.0955 | 0.135 | 0.19 | 0.126 | 0.0557 |
| 4.0 (DMSO control at this site: 1-bp insertion 0.146, MH deletion 0.523, edited 0.125) ACGCCTTAGTGCACGAGTGACGGGATAATGTGGTCTCAGGTAATTGATAGGCTTCCAACTT | 0.157 | 0.149 | 0.155 | 0.0719 | 0.194 | 0.136 | 0.182 | 0.243 | 0.188 | 0.0881 |
| 16.0 (DMSO control at this site: 1-bp insertion 0.172, MH deletion 0.29, edited 0.05) CGGACTGCACACATGGGTAGGATCGTGCACGCGAGGTAGGATCGTGCACGCGAAGTTATTC | 0.0491 | 0.0603 | 0.0612 | 0.0319 | 0.079 | 0.0596 | 0.0609 | 0.0951 | 0.076 | 0.0437 |
| 45.0 (DMSO control at this site: 1-bp insertion 0.017, MH deletion 0.666, edited 0.101) TTACACAGCATGAACTGCTAGGTGATGATGTCAGATTCGGTTTTACTAACTTCTCCAAAAA | 0.115 | 0.112 | 0.119 | 0.0494 | 0.153 | 0.113 | 0.133 | 0.203 | 0.144 | 0.0499 |
